From PubChem
Shown are actives, neighbours in structure and some others; about 3.2% of the full set was active somewhere.
ERa SRC1 pot = enhances coactivator binding to human estrogen receptor alpha | TR-FRET ERalpha-LBD/SRC-Cy5 coactivator binding, 2 h; 100 = basal binding, no effect | coactivator binding (% of control), % at 25.6 µM | 86,000 tested, 1.3% active; in the data active = activity above about 200%;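 also: binding measured in presence of low estradiol as agonist stimulus; 0% = peptide alone without receptor and 100% = receptor with peptide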
Target sequence (P03372 whole entry, looked up, the tested form may be a part): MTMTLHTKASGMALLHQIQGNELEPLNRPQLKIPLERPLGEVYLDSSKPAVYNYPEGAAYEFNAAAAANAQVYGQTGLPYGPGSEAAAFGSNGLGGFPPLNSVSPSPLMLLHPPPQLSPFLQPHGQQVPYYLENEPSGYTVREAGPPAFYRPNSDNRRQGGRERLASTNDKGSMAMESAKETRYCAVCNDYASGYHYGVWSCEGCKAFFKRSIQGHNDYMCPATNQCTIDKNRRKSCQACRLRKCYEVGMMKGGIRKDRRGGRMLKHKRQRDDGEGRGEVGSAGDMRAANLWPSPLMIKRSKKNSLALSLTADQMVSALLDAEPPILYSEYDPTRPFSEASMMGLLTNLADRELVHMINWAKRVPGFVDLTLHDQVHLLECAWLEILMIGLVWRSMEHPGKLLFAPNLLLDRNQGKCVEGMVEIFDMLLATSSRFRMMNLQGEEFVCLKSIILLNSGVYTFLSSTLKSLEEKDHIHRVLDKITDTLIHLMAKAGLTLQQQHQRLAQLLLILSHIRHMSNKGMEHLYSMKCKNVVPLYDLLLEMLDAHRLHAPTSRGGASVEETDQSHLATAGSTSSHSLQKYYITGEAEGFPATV
ERb SRC1 inh = blocks coactivator binding to human estrogen receptor beta; inhibition, % at 25.6 µM; 86,000 tested, 1.3% active; TR-FRET ER-beta LBD / SRC1-Cy5 peptide binding; receptor agonist-loaded with 1 µM estradiol; Q92731;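 active = compounds whose percent inhibition of the receptor-coactivator binding signal exceeds about 50% in the single-dose screen, limit read from the data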;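 also: 0% = receptor plus peptide wells without compound and 100% = peptide-only wells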
ERa coact inh = blocks coactivator binding to human estrogen receptor alpha | P03372 | TR-FRET ER-alpha LBD / SRC-1 peptide, estradiol-bound | inhibition, % at 25.6 µM | 86,000 tested, 1.7% active | AID 629; in the data active = inhibition above about 50%;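 also: 0% = receptor plus peptide control and 100% = peptide only without receptor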
FAK inh = inhibitors of human focal adhesion kinase; inhibition, %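 (tested at 7 µM)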; Q05397; biochemical FAK kinase activity assay; 97,000 tested, 0.84% active; AID 727; in the data active = inhibition above about 19%;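 also: 0% = DMSO and 100% = reference compound high control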
Active calls of the source: *; · = no result given; [ ] = another dose, or the depositor's remark.

SMILES	ERa SRC1 pot	ERb SRC1 inh	ERa coact inh	FAK inh
CS(=O)(=O)N(CCc1ccccc1)CC(=O)Nc1ccc2c(c1)OCO2	47	46	62*[fluorescence artefact?]	1
CN(C)S(=O)(=O)n1ccnc1	103	-7	-4	-1
CCCn1c(=O)c2ccccc2n2c(SCN3C(=O)c4ccccc4C3=O)nnc12	111	96*[fluorescence artefact?]	-3	·
COC(=O)c1ccc(CSc2nnc(NC(=O)c3cc4c(s3)CCCC4)s2)cc1	235*	17	1	-4
COC(=O)c1ccc(COC(=O)c2ccc(S(=O)(=O)N3CCC(C)CC3)cc2)o1	730*	7	19	1
Cc1oc(-c2ccc(F)cc2)cc1-c1nn2c(-c3ccco3)nnc2s1	83	51*[fluorescence artefact?]	82*[fluorescence artefact?]	7
COc1ccc(C)cc1NC(=O)c1cc2c(C)nc3ccccc3c2o1	204*[fluorescence artefact?]	58*[fluorescence artefact?]	66*[fluorescence artefact?]	·
Cc1cc(NC(=O)c2oc3ccccc3c2C)ccc1-n1cnnn1	131	50*[fluorescence artefact?]	65*[fluorescence artefact?]	0
CCOC(=O)c1cc(C#N)c(N)nc1C	106	-3	-8	-2
COc1cc2nc(N3CCNCC3)nc(N)c2cc1OC	89	-8	87*[fluorescence artefact?]	-1
COc1ccccc1-n1c(SCC(=O)NC2CCCCC2)nc2c(c1=O)SCC2	697*	1	4	3
COc1ccc(CNC(=O)c2cc3c(=O)n4ccccc4nc3n(Cc3cccnc3)c2=N)cc1	53	42	78*[fluorescence artefact?]	5
O=C(CCNC(=O)c1ccc(Br)o1)NCc1ccccn1	99	13	-7	-1
O=C(COC(=O)c1ccc(S(=O)(=O)Nc2ccccc2)cc1)NCc1ccco1	·	·	·	-3
O=c1c2cc(N3CCOCC3)ccc2[nH]c(=S)n1CCCN1CCCCCC1	49	50	75*[fluorescence artefact?]	·
O=C(Cn1cnc2c(oc3ccccc32)c1=O)NCCc1ccccc1	116	-2	6	-4
COc1ccccc1-c1cc(C(=O)NC(C)C)no1	100	1	0	-2
COC(=O)c1ccc2c(c1O)C(=O)c1ccccc1C2=O	·	·	·	9
CCN1CCN(c2cc(C)c3cc(NC(=O)c4ccc(OC)c(OC)c4)ccc3n2)CC1	81	21	15	12
COc1ccc2c(c1)CC/C(=C\c1ccc(OC)c(Cn3nc(C)cc3C)c1)C2=O	106	26	52*	5
CC1(C)CC(=O)c2c(oc3cc(O)c(O)cc23)C1	71	58*[fluorescence artefact?]	27	0
c1cncc(Oc2cccc(Oc3cccnc3)c2)c1	90	98*[fluorescence artefact?]	-8	4
COc1ccc(C(=O)c2ccc(OC)c(OC)c2)cc1	69	-1	-4	-2
O=C(c1cc(-c2ccco2)on1)N1CCc2ccccc2C1	91	51*	58*	11
C[C@]12CC[C@@H]3c4ccc(O[C@@H]5O[C@H](C(=O)O)[C@@H](O)[C@H](O)[C@H]5O)cc4CC[C@H]3[C@@H]1C[C@@H](O)[C@@H]2O	429*	10	-8	·
SMILES	ERa SRC1 pot	ERb SRC1 inh	ERa coact inh	FAK inh
COc1cccc(CNC(=O)CCS(=O)(=O)c2cccs2)c1	90	-10	0	4
Cc1ccc(C(=O)Nc2nc3ccccc3n2CCN2CCCC2)cc1	284*[fluorescence artefact?]	-2	-8	6
C=CCn1c(NC(=O)c2ccccc2)c(C#N)c2nc3ccccc3nc21	36	42	74*[fluorescence artefact?]	·
Cc1onc(-c2ccccc2Cl)c1C(=O)Nc1cccc2cccnc12	73	0	5	3
CCOC(=O)N1CCN(C(=O)CCc2ccc(S(=O)(=O)NCCc3ccccc3)cc2)CC1	113	-8	-11	-1
CCOC(=O)/C(C#N)=C1/SC(CCO)C(=O)N1c1ccccc1 (configuration not stated)	71	17	11	23*
Cc1cccnc1NC(=O)Cn1nc(C)c([N+](=O)[O-])c1C	·	·	·	2
O=C(CSc1nnc(-c2ccccc2)c(-c2ccccc2)n1)NCc1ccco1	98	-1	-9	-1
O=C(CSc1ccc2nnc(-c3ccccc3)n2n1)N1CCN(c2ccccc2)CC1	83	2	9	0
Cc1ccc(Cn2c(=S)[nH]c3ccc(N4CCOCC4)cc3c2=O)o1	67	52*[fluorescence artefact?]	26	·
CCOC(=O)CCC(NC(=O)c1ccc(NCN2C(=O)CCC2=O)cc1)C(=O)OCC (configuration not stated)	61	54*	29	0
Cc1ccc2c(c1)nc(NCCO)n2C	158	-3	-5	3
Cc1cccc(OCC(=O)Nc2ccc(N3CCN(C(=O)c4ccco4)CC3)cc2)c1	·	·	·	6
COc1cc(/C=C/C(=O)CC(=O)/C=C/c2ccc(O)c(OC)c2)ccc1O	33	60*[fluorescence artefact?]	38	·
Cc1ccc(SCC(=O)Nc2ccc(-c3nnc(-c4ccco4)o3)cc2)cc1	·	·	·	12
O/N=C/c1cc(Br)ccc1OCc1ccccc1F	·	·	·	20*
O=C1CC(=O)C(n2cncn2)C(c2ccc(Cl)cc2)C1 (configuration not stated)	·	·	·	5
Cc1cc2ccccc2n1CCNC(=O)c1ccccc1	122	14	27	4
CC(=O)N(/N=C1\Sc2ccccc2C1=O)c1ccc(C)cc1C	72	9	24	5
COC(=O)c1ccc(Sc2nnnn2-c2ccccc2)c([N+](=O)[O-])c1	·	·	·	10
O=C(Nc1ccc(F)cc1)c1sc2cc(C(F)(F)F)cnc2c1-c1cccs1	185	21	21	-4
CCN(CC)S(=O)(=O)c1ccc(N2CCCCC2)c(C(=O)Nc2ccccc2N2CCOCC2)c1	·	·	·	-2
CSc1nc2c(c(C(F)(F)F)n1)CC(C)CC2 (configuration not stated)	110	3	-6	-4
COC(=O)c1cc2n(n1)CCN(Cc1ccc(OC)cc1)C2=O	·	·	·	-1
COc1cccc2sc(=NC(=O)c3ccc(S(=O)(=O)N4CCOCC4)cc3)n(C)c12	161	11	6	·
SMILES	ERa SRC1 pot	ERb SRC1 inh	ERa coact inh	FAK inh
COc1ccc(CC(NC(C)=O)C(=O)NC2CCN(C(=O)NCc3ccccc3)CC2)cc1OC (configuration not stated)	117	87*[fluorescence artefact?]	-5	0
CCSc1nc2ccccc2n1C(=O)Oc1ccccc1	497*[fluorescence artefact?]	4	-45	-2
CCOC(=O)C1=C(N)n2c(s/c(=C\c3cccnc3)c2=O)=C(C(=O)OC)C1c1cccnc1 (configuration not stated)	266*[fluorescence artefact?]	19	72*[fluorescence artefact?]	4
CCN(CC)C(=O)CN(C#N)c1nc(OC)nc(N(C)C)n1	107	-10	-13	·
Cc1nccn1-c1ncnc2sc3c(c12)CCCC3	93	63*	1	10
CC(C)CC(=O)O/N=C1\C(=O)N(Cc2ccc(Cl)cc2)c2ccc([N+](=O)[O-])cc21	·	·	·	2
Cc1ccc(NC(=O)/C(=C\c2ccc3c(c2)OCO3)NC(=O)c2ccco2)cc1	·	·	·	-1
CC1=C(C(=O)Nc2ccc(Br)cc2)C(c2ccco2)NC(=O)N1 (configuration not stated)	117	2	-8	3
COc1cccc(C(=O)N2CCN(C3CCC(c4ccccc4)CC3)CC2)c1OC (configuration not stated)	·	·	·	-3
COc1ccc2nc(SCC(=O)Nc3ccc(S(=O)(=O)N4CCCC4)cc3)c(C#N)cc2c1	509*[fluorescence artefact?]	40	19	-7
O=C(CSc1nnc(-c2cccs2)n1-c1cccc(Cl)c1)c1cccc2c1OCCO2	259*	9	11	-3
